Only some compounds are listed: those with a hit (about 1.2% of all), similar ones and a draw of the others.
TrxR1 inh-1 = rat TrxR1 inhibition; O89049; recombinant rTrxR1, NADPH fluorescence consumption, selenite substrate; Potency, µM (series often up to 114 µM), for inactives: top-dose activity change, negative = inhibition, actives largely listed as inhibitors; 390,000 tested, 1% active; AID 588453; also: potency is read from the fitted curve at half-maximal effect; % is scaled to controls: 0 for no effect and ±100 for the full control effect; nearly all actives have a fitted effect of over 65% in size
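Rat TrxR1 (90 nM in the dispensed reagent) was pre-reduced with 400 uM NADPH for 5 min at room temperature, then incubated with compound for 15 min. After 400 uM selenite was added, NADPH fluorescence (Ex 340/Em 450 nm) was followed for 8 min.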
TrxR1 substrate = substrates of rat thioredoxin reductase 1; purified TrxR1 substrate turnover, NADPH consumption readout; Potency, µM (highest dose often 114 µM), inactives show at the top dose activity change, negative = substrate turnover; 390,000 tested, 0.01% active; AID 588456; also: potency is read from the fitted curve at half-maximal effect; % is scaled to controls: 0 for no effect and ±100 for the full control effect; nearly all actives have a fitted effect of over 50% in size
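Rat TrxR1, dispensed at 90 nM, was prereduced with 400 uM NADPH (final) for 5 min at ~22 deg C, then incubated with compound 15 min before 400 uM selenite. A first-read NADPH fluorescence drop versus no-compound background flagged substrates.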
IDH1 R132H inh = inhibitors of human mutant IDH1 R132H; 390,000 tested, 0.093% active; Potency, µM (top dose mostly 76.6 µM), inactives show at the highest dose activity change, negative = inhibition, hits mostly inhibitors; IDH1-R132H enzyme, NADPH consumption, diaphorase/resazurin fluorescence; AID 602179; O75874; also: potency is read from the fitted curve at half-maximal effect; % is scaled to controls: 0 for no effect and ±100 for the full control effect; nearly all actives have a fitted effect of over 65% in size
Target sequence (O75874 whole entry R132H, stated change not applied): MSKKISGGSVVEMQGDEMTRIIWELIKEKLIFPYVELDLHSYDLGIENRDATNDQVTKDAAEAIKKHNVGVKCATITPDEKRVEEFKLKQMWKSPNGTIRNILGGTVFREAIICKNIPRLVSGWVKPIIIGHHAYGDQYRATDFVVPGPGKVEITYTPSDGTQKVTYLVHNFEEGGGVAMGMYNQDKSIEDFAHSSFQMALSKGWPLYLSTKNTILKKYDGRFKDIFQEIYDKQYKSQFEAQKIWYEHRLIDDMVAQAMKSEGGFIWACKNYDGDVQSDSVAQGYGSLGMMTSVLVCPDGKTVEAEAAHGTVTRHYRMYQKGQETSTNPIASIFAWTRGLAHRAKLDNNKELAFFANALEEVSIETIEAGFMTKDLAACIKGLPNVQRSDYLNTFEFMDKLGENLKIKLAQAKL
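IDH1-R132H (0.5 ug/mL dispensed) in pH 7.5 Tris buffer was preincubated 30 min with compound, then given a substrate mix of 0.016 mM NADPH and 2 mM alpha-KG for 80 min at room temperature; remaining NADPH was read by diaphorase/resazurin fluorescence.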
GLS inh = inhibitors of human glutaminase (GLS). O94925. GLS enzymatic activity, qHTS titration. Potency, µM (highest dose often 45.5 µM), without a hit: at the top dose activity change, negative = inhibition, actives largely listed as inhibitors. 410,000 tested, 0.21% active; also: potency is read from the fitted curve at half-maximal effect; % is scaled to controls: 0 for no effect and ±100 for the full control effect
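Assay buffer: 45 mM KH2PO4 pH 8.2, 0.02% Tween-20. hKGA acts on L-glutamine (1 mM solution added); product glutamate is reported by an oxidase/peroxidase Amplex Red coupling, with fluorescence taken at baseline and 30 min.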
GR counterassay = inhibits human glutathione reductase in TrxR1 counterassay; shares compounds with TrxR1 inh-1; purified GR, DTNB reduction absorbance 405 nm kinetic; activity change, negative = inhibition, % at 57.1 µM; 55 tested, under 10 active; AID 652020
TrxR1 inh-2 = rat TrxR1 inhibition, primary screen retest; shares compounds with TrxR1 inh-1; Potency, µM, usual class: inhibitors; 55 tested, 50% active; recombinant TrxR1, NADPH fluorescence consumption, selenite substrate
TrxR1 insulin = inhibits TrxR1-driven insulin reduction | 55 tested, 20% active | TrxR1 Trx-coupled insulin reduction, NADPH absorbance 340 nm | shares compounds with TrxR1 inh-1 | Potency, µM | AID 652037;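 active = compounds with a measured potency under 100 micromolar; inconclusive = filed, but no rule given; inactive = potency at or above that, or unmeasurable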
TrxR1 inh-3 = rat thioredoxin reductase 1 inhibition, DTNB assay; 55 tested, 90% active; AID 652256; purified TrxR1, DTNB reduction, A412; shares compounds with TrxR1 inh-1; Potency, µM;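 active = a half-inhibiting concentration could be measured and was below 100 µM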
IDH1 autofl = interferes with resorufin fluorescence in IDH1 counter-screen. inhibition of signal, % at 51.2 µM. Resorufin detection reagent fluorescence interference, cell-free. 750 tested, under 10 active. shares compounds with IDH1 R132H inh. AID 623980;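 also: 0% = wells with normal resorufin and full inhibition = wells lacking resorufin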
IDH1 WT = wild-type IDH1 (human) inhibition counterscreen; shares compounds with IDH1 R132H inh; Potency, µM (series often up to 115 µM), inactives show at the highest dose activity change, negative = inhibition, most hits filed as inhibitors; 750 tested, 9% active; WT IDH1 enzyme, NADPH diaphorase/resazurin fluorescence; AID 623995;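 also: potency is read from the fitted curve at half-maximal effect; 0% = full WT IDH1 enzyme control and full inhibition = no enzyme wells; nearly all actives have a fitted effect of over 55% in size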
Target sequence (O75874 whole entry, looked up): as the sequence (O75874 whole entry R132H, stated change not applied) above, with H132R counted along it
mIDH1 confirm = mutant IDH1 (human) inhibition, confirmed | AID 624002 | IDH1 R132H enzyme, NADPH diaphorase/resazurin fluorescence | 750 tested, 83% active | Potency, µM (titrated, usually from 76.6 µM), without a hit: at the top dose activity change, negative = inhibition, most hits filed as inhibitors | shares compounds with IDH1 R132H inh; also: potency is read from the fitted curve at half-maximal effect; nearly all actives have a fitted effect of over 50% in size
* marks the source's active call; other numbers are inactive results; i = inactive; ? = inconclusive; · = not tested or not shown; ! = not confirmed by another sample; [ ] = another dose, or the depositor's remark. Unless noted, calls follow the shape of the dose curve; as a rule, active = well fitted curve in the direction sought with a large enough effect; inconclusive = small, poorly fitted or top-dose-only effect, or another doubt; inactive = no such curve, though single readings can be large; an effect the other way counts as inactive or inconclusive.

SMILES	TrxR1 inh-1	TrxR1 substrate	IDH1 R132H inh	GLS inh	others
CCOC(=O)c1c(-n2c(C)cc(C=C3C(=O)NC(=S)NC3=O)c2C)sc2c1CCCC2	22µM*	-13%	14µM*	?	IDH1 autofl=0;IDH1 WT=40µM*;mIDH1 confirm=7.1µM*
CCOP1(=O)C=C(Sc2ccc([N+](=O)[O-])cc2[N+](=O)[O-])C(C)(C)O1 (centres undefined)	14µM*	-16%	2%	-8%
Cc1cc(/C=C/c2cccc3sc(C)[n+](CCCCI)c23)ccc1N(CCCl)CCCl	16µM*	-9%	·	·
COc1cccc2c1C(=O)c1c(O)c3c(c(O)c1C2=O)C[C@@](O)(C(=O)CO)C[C@@H]3O[C@H]1C[C@H](N)[C@H](OC2CCCCO2)[C@H](C)O1 (some centres undefined)	?	-17%	·	16µM*
O=C(O)CCn1cc(C=C2C(=O)NC(=S)NC2=O)c(-c2cc3ccccc3oc2=O)n1	7.1µM*	3%	-2%	?
N#CC(C#N)=NNc1ccc(-n2ccc(C(F)(F)F)n2)cc1	20µM*	-6%	33µM*	12%	IDH1 autofl=3;IDH1 WT=79µM*;mIDH1 confirm=25µM*
O=c1c(-c2ccccc2)c(O)c2ccccc2n1-c1ccccc1	-7%[57.1 µM]	-10%	12%	87%
NCCc1cc(O)c(O)cc1O	56µM*	-9%	16%	10µM*!
NC1C=CC=C(C(=O)O)C1 (centres undefined)	23%[57.1 µM]	6%[57.1 µM]	0%	3%
COc1ccc(C(=O)O)cc1OC	10%	4%	-7%	2%
CN(C)c1ccc(/C=C2/C(=O)NC(=O)N(Cc3ccco3)C2=O)cc1	50µM*	-15%	-1%	-26%
Clc1ccc(CC[C@H](Cn2ccnc2)Sc2c(Cl)cccc2Cl)cc1	·	·	·	-6%[20 µM]
C[C@H](N)C(=O)c1ccccc1	·	·	·	7%
C[N+](C)(C)CC1CCCC(C[N+](C)(C)C)C1=O (centres undefined)	?	-5%	3%	-3%
O=C1[O][Sb-]23[O]C(=O)C([O]2)C2[O][Sb-]4([O]C(=O)C([O]4)C1[O]3)[O]C2=O	·	·	·	-7%
Cc1ccc(-c2[nH]c(=S)[nH]c(=O)c2C#N)cc1	?	-13%	1%	-15%
Oc1ccc2c3c1O[C@H]1[C@@H](O)CC[C@@]4(O)[C@@H](C2)N(CC2CCC2)CC[C@]314	0%	-2%	-10%	32%
O=C1NC(=O)N(Cc2ccc(F)cc2)C(=O)/C1=C\c1ccc([N+](=O)[O-])s1	40µM*	-11%	7%	10%
O=C1NC(=O)C(=Cc2cc([N+](=O)[O-])ccc2N2CCCCC2)C(=O)N1	-3%[57.1 µM]	-6%[57.1 µM]	-1%	6%
CCC(=O)OC1[C@@H](N2CCCCC2)C[C@H]2[C@@H]3CC[C@H]4C[C@H](OC(C)=O)[C@@H](N5CCCCC5)C[C@]4(C)[C@H]3CC[C@]12C (some centres undefined)	·	·	·	0%
COc1ccc(NC(=O)CSc2oc(-c3cccs3)nc2S(=O)(=O)c2ccccc2)c(OC)c1	?	-5%	0%	2%
ClCCN(CCCl)c1ccc(/C=C/c2ccnc3ccccc23)cc1	-16%	-15%	·	·
COc1ccc(NC(=O)CCn2cnc3onc(-c4ccc(F)cc4)c3c2=O)cc1OC	?	-10%	13%	-1%
Cc1ccc(N2C(=O)/C(=C/c3ccc(CN(CCC#N)S(C)(=O)=O)o3)C(=O)NC2=S)cc1	10µM*	2%	-2%	11µM*
Cc1cc(/C=C2\C(=O)NC(=O)N(Cc3ccccc3)C2=O)c(C)n1C1CC1	13%[57.1 µM]	5%[57.1 µM]	9%	2%
SMILES	TrxR1 inh-1	TrxR1 substrate	IDH1 R132H inh	GLS inh	others
O=C(O)c1cc(O)c(O)c(O)c1	·	·	·	10µM*
C[N+](C)(C)CC#CCOC(=O)Nc1cccc(Cl)c1	2.7µM*	13%[57.1 µM]	-12%	-5%
CCOC(=O)c1c(/N=C/c2c(O)n(-c3cccc(C)c3)c(=O)[nH]c2=O)sc2c1CCCC2	1%	-1%	?	6%	IDH1 autofl=6;IDH1 WT=1%;mIDH1 confirm=11µM*
Cc1ccccc1-n1c(O)c(C(c2ccncc2)c2c(O)n(-c3ccccc3C)c(=O)[nH]c2=O)c(=O)[nH]c1=O	14µM*	5%[57.1 µM]	5%	-12%
Cc1ccc(-n2nc3c(=O)n(CC(=O)NCC(C)c4ccccc4)nc(C)c3c2C)cc1 (centres undefined)	9%	0%	?	-2%	IDH1 autofl=2;IDH1 WT=-11%;mIDH1 confirm=-1%
CC12CCC(=O)CC1CCC1C2CCC2(C)C1CCC2(C)O (centres undefined)	·	·	·	0%
O=[N+]([O-])c1ccc(F)c([N+](=O)[O-])c1	·	·	·	5%
Cc1ccccc1N1C(=O)NC(=O)/C(=C\c2ccc3c(c2)CCCN3Cc2ccccc2)C1=O	-28%[11.4 µM]	-1%[11.4 µM]	52µM*	?
Cc1cccc2c1=NC(=O)/C(=C/c1c(O)[nH]c(=O)[nH]c1=O)C=2	?	9%[57.1 µM]	6%	18%
CC1=C[C@@H]2c3cccc4[nH]cc(c34)C[C@H]2N(C)C1	2.5µM*	27%	3%	?	GR counterassay=-4;TrxR1 inh-2=?;TrxR1 insulin=49µM*;TrxR1 inh-3=2.2µM*
O=C(COC(=O)c1ccc(O)cc1)Nc1ccc(Cl)cc1C(=O)c1ccccc1	21%[57.1 µM]	5%[57.1 µM]	58µM*	1%	IDH1 autofl=-1;IDH1 WT=7%;mIDH1 confirm=35µM*
COc1ccc(OC)c(C[C@H](C)N)c1	·	·	·	-5%[99.4 µM]
